Bioassay records from PubChem.
This is a sample that favours compounds with a hit; in the whole collection about 4.8% have one here.
ATXN viability: cell viability loss in ATXN counter-screen; S2 cells (HEK-293 line with an ATXN2-luciferase reporter) viability, CellTiter-Fluor protease fluorescence, 24 h; Potency, µM (doses to about 56.7 µM), actives largely listed as cytotoxic; hit rate 0.49% among 400,000; AID 651635; further: potency means the concentration at half of the fitted maximal effect; nearly all actives have a fitted effect of over 40% in size
DRD3 antagonist: blocks the human D3 dopamine receptor | D3R cells, DiscoveRx beta-arrestin luminescence, antagonist mode; stronger effect = lower value | P35462 | AID 652054 | max response, negative = inhibition, % | hit rate 2.5% among 360,000; in the data active means max response below about -50%; inconclusive means no clear call, values can overlap the other calls; further: on the % scale 0 is the no-effect control and ±100 the full control effect
Target sequence (P35462 whole entry, looked up): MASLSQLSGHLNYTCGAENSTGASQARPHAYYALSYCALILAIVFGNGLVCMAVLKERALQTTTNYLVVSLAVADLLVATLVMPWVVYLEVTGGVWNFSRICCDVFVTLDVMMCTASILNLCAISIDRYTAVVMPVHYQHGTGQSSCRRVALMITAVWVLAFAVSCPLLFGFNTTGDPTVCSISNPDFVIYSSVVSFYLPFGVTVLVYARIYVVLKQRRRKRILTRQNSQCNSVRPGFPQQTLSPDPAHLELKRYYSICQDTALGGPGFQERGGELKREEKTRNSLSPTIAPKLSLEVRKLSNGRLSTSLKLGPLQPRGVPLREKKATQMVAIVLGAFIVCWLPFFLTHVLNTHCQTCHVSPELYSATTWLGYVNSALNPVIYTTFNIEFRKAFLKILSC
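Cells plated overnight at 1500 cells/well, then exposed to library compounds with dopamine controls for 90 minutes at 37 degrees C. DiscoveRx reagent added for 30–60 minutes at room temperature; luminescence read, quantitative HTS format.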
ATXN2 expr inh: ATXN2 expression inhibition. HEK-293 ATXN2-luciferase reporter, luminescence, 24 h. Potency, µM (series often up to 57 µM), inactives show top-dose activity change, negative = inhibition, most hits filed as inhibitors. hit rate 0.72% among 360,000. AID 1745845; further: potency means the concentration at half of the fitted maximal effect; on the % scale 0 is the no-effect control and ±100 the full control effect; nearly all actives have a fitted effect of over 55% in size
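ATXN2-luciferase reporter cells (luciferase flanked by upstream and downstream ATXN2 gene portions) were treated 24 h at 37 °C with compounds at up to 57 uM. SteadyGlo luminescence gave expression; GF-AFC fluorescence gave viability.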
HepG2 tox: counter-screen for TGF-b inhibitors: cytotoxicity in HepG2 cells. HepG2 CAGA-GFP viability, ATP luminescence, 18 h. Potency, µM (top dose mostly 46.1 µM), for the others: at the top dose activity change, negative = cytotoxicity, actives largely listed as cytotoxic. hit rate 0.76% among 410,000; further: potency means the concentration at half of the fitted maximal effect
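HepG2 CAGA-GFP cells (1000/well, DMEM with 1% FBS) received compound, then TGF-beta at 500 pg/mL final, and were incubated 18 hours at 37 degrees C. Viability was read by CellTiter-Glo luminescence. Media-only wells were set as complete cell-killing and DMSO as no toxicity.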
D3 ag: agonists of human D3 dopamine receptor; hit rate 0.58% among 410,000; D3R DiscoveRx beta-arrestin cells, luminescence, 90 min; P35462; max activation, %; in the data active means max activation above about 30%; further: 0% is about no effect
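Agonist-mode cell screen: cells plated at 1500/well and incubated overnight at 37 °C, then exposed to library compounds for 90 min at 37 °C. Detection reagent was added for 30–60 min at room temperature, and luminescence was read.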
TGFb inhibitor: TGF-b pathway inhibition; HepG2 CAGA-GFP TGF-b/SMAD3 reporter, GFP fluorescence, 18 h; TGF-beta stimulated, 500 pg/mL final; Potency, µM (series often up to 46.1 µM), without a hit: top-dose activity, negative = inhibition, actives largely listed as inhibitors; hit rate 1.2% among 410,000; further: potency means the concentration at half of the fitted maximal effect; on the % scale 0 is the no-effect control and ±100 the full control effect; nearly all actives have a fitted effect of over 65% in size
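Per well, imaged GFP fluorescence of HEPG2 CAGA-GFP cells gives the signal; cells get compound, then TGF-beta (500 pg/mL final), 18 h at 37 degrees C; %Activity versus -TGF-beta and +DMSO controls.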
* hit, by the source's call; i = inactive; ? = inconclusive; / = not tested or not shown. Unless noted, the call rests on the fitted dose curve; in most records, active means well fitted curve in the direction sought with a large enough effect; inconclusive means small, poorly fitted or top-dose-only effect, or another doubt; inactive means no such curve, though single readings can be large; an effect the other way counts as inactive or inconclusive.

SMILES	ATXN viability	DRD3 antagonist	ATXN2 expr inh	HepG2 tox	D3 ag	TGFb inhibitor
Cc1ccc(C(C)C)c(OCCN2CCc3ccccc3C2)c1	i	-67.0*	-15.6%	-1.9%	-33.5	-24.6%
CCOC(=O)C1CCN(CCC(=O)Nc2ccc(OC)cc2)CC1	i	/	4.8%	-27.9%	-12.7	-9.1%
c1cc2cc(CNc3nc(NCC4CC4)nc4ccsc34)ccc2o1	/	0.0	?	-99.7%	-16.9	?
COc1ccccc1NC(C)C(=O)c1c[nH]c2ccccc12 (stereo unspecified)	/	/	/	-22.3%	/	-21.1%
COc1ccc(-c2nc3cc(F)ccc3cc2CN(C(=O)c2ccc3c(c2)OCO3)C2CC2)cc1	i	/	/	/	/	/
CC(=O)Nc1ccc([C@H](C)C(=O)Nc2ncc(C(C)C)s2)cc1	/	/	0.344µM*	/	/	/
Nc1c(C(=O)Nc2cccc(C(=O)O)c2)sc2nc3c(cc12)CCCC3	i	30.7	3.98µM*	8.4%	4.5	1.8%
CC1Cc2nc(SCC(=O)NCC3CCCO3)n(C)c(=O)c2S1 (stereo unspecified)	i	-53.4*	3.6%	-43.5%	13.8	0.0%
O=C(NCc1ccccn1)c1ccc(Cn2c(=S)[nH]c3ccc(Br)cc3c2=O)cc1	i	-16.1	2.4%	-14.7%	-2.9	-14.7%
O=C(Nc1ccccc1N1CCOCC1)C1=NN(c2ccccc2)C(=O)CC1	i	-51.7*	-3.9%	0.0%	-3.9	?
Cc1ccc2c(c1)c1c3n2CCN(C(=O)c2ccc(C(F)(F)F)cc2)C3CCC1 (stereo unspecified)	i	/	-5.4%	1.9%	3.8	10.0%
COc1cccc(-n2c(SCc3ccccc3C)nc3c([nH]c4ccccc43)c2=O)c1	i	/	11.7%	-29.2%	1.4	?
COc1ccccc1C(=O)NC1CC2CCC(C1)N2Cc1ccccc1 (stereo unspecified)	i	-95.2*	-8.8%	-17.3%	-16.7	3.0%
Cc1ccsc1C(=O)N(Cc1cc2ccc(F)cc2nc1N1CCC(O)CC1)CC1CCCO1 (stereo unspecified)	i	/	/	/	/	/
COc1ccc(C(=O)C2CCCN(C3Cc4ccccc4C3)C2)c(OC)c1 (stereo unspecified)	?	?	?	-21.6%	-28.9	9.0%
COc1ccc(OCC(O)Cn2c(NCCO)nc3c2c(=O)n(C)c(=O)n3C)cc1 (stereo unspecified)	/	/	/	-6.9%	-10.1	-7.2%
CCOC(=O)N1CCN(C(=O)COC(=O)CSc2ccc([N+](=O)[O-])cc2)CC1	i	-51.5*	-7.8%	-5.7%	1.7	0.2%
OCCN1CCN(C2Cc3cc(Cl)ccc3Sc3ccc(Cl)cc32)CC1 (stereo unspecified) (tested in a mixture with another compound)	?	-71.9*	?	10µM*	6.0	?
CCOC(=O)N1CCN(S(=O)(=O)c2ccc(C(=O)N(CCCN(C)C)c3nc4ccc(CC)cc4s3)cc2)CC1	i	-23.4	?	-13.4%	-8.4	0.0%
COc1ccc(N=C2C(=S)N(c3ccc(OC)cc3)C(=NS(=O)(=O)c3ccccc3)N2c2ccccc2)cc1	?	-9.1	33.0%	-3.8%	4.3	-8.0%
O=C(NCCCN1CCN(c2cccc(Cl)c2)CC1)C1(S(=O)(=O)c2ccc(Cl)cc2)CC1	i	-56.5*	-21.8%	-29.7%	11.1	-12.5%
CCCCCNCc1cccc(Br)c1	i	-62.7*	-10.2%	1.0%	-31.0	-3.2%
Cc1ccc(CCNC(=O)c2c(C)oc3ncnc(N4CCOCC4)c23)cc1	/	/	/	1.1%	-7.4	1.2%
CC(C)NC(=O)NC(=O)COC(=O)c1c2c(nc3ccccc13)CCC2	i	82.8	-34.4%	-12.0%	35.5*	-17.3%
COc1cccc(NC(=O)Cn2c(=O)n(-c3ccccc3)c(=O)c3ccc(C(=O)NCc4ccc5c(c4)OCO5)cc32)c1	i	/	-23.8%	-17.0%	-10.6	-2.0%
CCN(CC)C(=O)[C@H]1C[C@H](CC(=O)NCCCN(C)C)C(=O)N2CCc3c([nH]c4cc(-c5ccco5)ccc34)[C@]12C	i	16.0	6.0%	-28.9%	-1.4	-0.6%
CCOc1ccccc1NC(=O)CSc1nc2ccccc2nc1Cc1ccc(C)cc1	i	/	16.2%	5.9%	2.3	-2.7%
COCCNc1nc(NCc2ccccc2OC)c2sccc2n1	?	0.1	?	-25.5%	-9.1	1.0%
Cc1ccc(S(=O)(=O)/N=C2/NC(=O)/C(=C\c3cc(Br)cc(Br)c3O)S2)cc1	i	-52.6*	-2.6%	-1.9%	-6.2	-10.1%
COc1cc(NC(=NS(=O)(=O)c2ccccc2)c2ccccc2)ncn1	?	-99.7*	6.0%	1.6%	-30.2	0.7%
